Measurements as given in the supplement of paper PMC6805474.

Columns and labels:
[1] = tested on: Schistosoma mansoni schistosomula (LE); test: XTT viability relative to DMSO control; higher = more viable (less active); details: 72 h; 10 µM
Protocol: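 XTT/PMS was then added for a further 24 h (72 h total) and A450 was read. % viability = (sample - heat-killed control)/(DMSO control - heat-killed control) x 100, from duplicate wells in two independent experiments.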

[2] = tested on: Schistosoma mansoni schistosomula (NMRI); test: phenotypic severity score (0-4); higher = more antischistosomal effect, active = 2 or more; details: 10 µM
[3] = tested on: Schistosoma mansoni schistosomula (Liberian); test: drug effect (1 - score/DMSO control score) (fraction); higher = more antischistosomal effect, active = 0.5 or more; extreme values may be limits of the assay; details: 10 µM
How it was run: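 Drug effect was calculated by comparing the mean score of the test wells with the mean score of the DMSO wells, and any negative value was set to zero. Duplicate wells of 50 Liberian-strain S. mansoni schistosomula, mechanically transformed from cercariae and pre-incubated at least 12 h, received 10 µM compound in Medium 199 with 5% FCS at 37 °C, 5% CO2, with 0.1% DMSO in the comparison wells. Visual scoring at 10× took place at 24, 48 and 72 h on a quarter-point scale from 3 (normal) to 0 (dead), and a plate counted only if its DMSO wells averaged at least 2.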
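Throughout, for phenotypic severity score (0-4): visual microscopic scoring of shape, motility and density changes versus 0.5% DMSO solvent controls, one point per descriptor, degeneracy or death scored 4, mean of duplicate wells.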

Cc1ccc(-c2nc(CN(Cc3ccccn3)C(C)C)cs2)o1
inactive: phenotypic severity score ([2]; 24 h) 0 | phenotypic severity score ([2]; 48 h) 1 | phenotypic severity score ([2]; 72 h) 0 | drug effect ([3]; 24 h) 0.05 | drug effect ([3]; 48 h) 0.222 | drug effect ([3]; 72 h) 0.389
84.4%: XTT viability [1]

COc1cccc(NC(=O)c2c(NC(=O)c3cccnc3)sc3c2CCC3)c1
94.4%: XTT viability [1]
inactive: phenotypic severity score ([2]; 24 h) 0 | phenotypic severity score ([2]; 48 h) 0 | phenotypic severity score ([2]; 72 h) 0 | drug effect ([3]; 24 h) 0.25 | drug effect ([3]; 48 h) 0.222 | drug effect ([3]; 72 h) 0.438

O=C(NC1=NCCS1)c1sc2cc(F)ccc2c1Cl
inactive: phenotypic severity score ([2]; 24 h) 0 | phenotypic severity score ([2]; 48 h) 0 | phenotypic severity score ([2]; 72 h) 0 | drug effect ([3]; 24 h) 0.0909 | drug effect ([3]; 48 h) 0.1 | drug effect ([3]; 72 h) 0.0182
81%: XTT viability [1]

Cc1cccc(Cn2ccc(NC(=O)c3ccc4c(c3)OCO4)n2)c1
93.2%: XTT viability [1]
inactive: phenotypic severity score ([2]; 24 h) 0 | phenotypic severity score ([2]; 48 h) 0 | phenotypic severity score ([2]; 72 h) 0 | drug effect ([3]; 24 h) 0.0556 | drug effect ([3]; 48 h) 0.125 | drug effect ([3]; 72 h) < 0

Cc1cc(Cl)ccc1NC(=O)CCc1ccc(S(=O)(=O)NCC(C)C)cc1
107%: XTT viability [1]
inactive: phenotypic severity score ([2]; 24 h) 0 | phenotypic severity score ([2]; 48 h) 0 | phenotypic severity score ([2]; 72 h) 0 | drug effect ([3]; 24 h) 0.2 | drug effect ([3]; 48 h) 0.278 | drug effect ([3]; 72 h) 0.375

Clc1ccc(CCNc2cc(-c3ccccc3)nc3ncnn23)cc1
inactive: phenotypic severity score ([2]; 24 h) 0 | phenotypic severity score ([2]; 48 h) 1 | phenotypic severity score ([2]; 72 h) 0 | drug effect ([3]; 24 h) 0.136 | drug effect ([3]; 48 h) 0.2 | drug effect ([3]; 72 h) 0.127
83.9%: XTT viability [1]

O=C(C1CCN(c2nnnn2-c2ccccc2)CC1)N1CCc2ccccc2C1
117%: XTT viability [1]
inactive: phenotypic severity score ([2]; 24 h) 0 | phenotypic severity score ([2]; 48 h) 0 | phenotypic severity score ([2]; 72 h) 0 | drug effect ([3]; 24 h) 0.135 | drug effect ([3]; 48 h) 0.111 | drug effect ([3]; 72 h) 0.25

COc1ccc(CN2CCOc3ccc(C(C)(O)CN(C)C)cc3C2)cc1C (configuration not stated)
inactive: phenotypic severity score ([2]; 24 h) 0 | phenotypic severity score ([2]; 48 h) 0 | phenotypic severity score ([2]; 72 h) 1 | drug effect ([3]; 24 h) 0.1 | drug effect ([3]; 48 h) 0.0556 | drug effect ([3]; 72 h) < 0
120%: XTT viability [1]

CC(=O)NCC1CN(c2ccc(-c3ccc(CNCc4cn[nH]n4)cc3)c(F)c2)C(=O)O1 (configuration not stated)
inactive: phenotypic severity score ([2]; 24 h) 0 | phenotypic severity score ([2]; 48 h) 0 | phenotypic severity score ([2]; 72 h) 0 | drug effect ([3]; 24 h) 0.05 | drug effect ([3]; 48 h) 0.0556 | drug effect ([3]; 72 h) < 0
108%: XTT viability [1]

CC(C)c1ncc(-c2ccncc2)c([C@H]2CC[C@H](CNC(=O)c3cccnc3)CC2)n1
inactive: phenotypic severity score ([2]; 24 h) 0 | phenotypic severity score ([2]; 48 h) 0 | phenotypic severity score ([2]; 72 h) 0 | drug effect ([3]; 24 h) 0.05 | drug effect ([3]; 48 h) 0.0811 | drug effect ([3]; 72 h) 0.111
94%: XTT viability [1]

CCc1nc2ccc(Cl)cn2c1C(=O)NCc1ccc(N2CCC(c3ccc(OC(F)(F)F)cc3)CC2)cc1
inactive: phenotypic severity score ([2]; 24 h) 1 | phenotypic severity score ([2]; 48 h) 0 | phenotypic severity score ([2]; 72 h) 0 | drug effect ([3]; 24 h) 0.105 | drug effect ([3]; 48 h) 0.0556 | drug effect ([3]; 72 h) < 0
66.8%: XTT viability [1]

CS(=O)(=O)N1CCC(CCn2nc(Cc3cccc4ccccc34)c3c(N)ncnc32)CC1
active: drug effect ([3]; 72 h) 0.509
90.7%: XTT viability [1]
inactive: phenotypic severity score ([2]; 24 h) 0 | phenotypic severity score ([2]; 48 h) 0 | phenotypic severity score ([2]; 72 h) 0 | drug effect ([3]; 24 h) 0.273 | drug effect ([3]; 48 h) 0.45

Cc1ccc2cc(C3NC(=O)c4ccccc4N3)c(Cl)nc2c1 (configuration not stated)
99%: XTT viability [1]
inactive: phenotypic severity score ([2]; 24 h) 0 | phenotypic severity score ([2]; 48 h) 0 | phenotypic severity score ([2]; 72 h) 1 | drug effect ([3]; 24 h) 0.05 | drug effect ([3]; 48 h) 0.0811 | drug effect ([3]; 72 h) 0.111

CC(c1cc(Cl)cc(Cl)c1)N(C)c1ncc2c(N)nc(N)nc2n1 (configuration not stated)
inactive: phenotypic severity score ([2]; 24 h) 0 | phenotypic severity score ([2]; 48 h) 0 | phenotypic severity score ([2]; 72 h) 0 | drug effect ([3]; 24 h) < 0 | drug effect ([3]; 48 h) < 0 | drug effect ([3]; 72 h) 0.167
42.2%: XTT viability [1]

Cc1nc2ccccn2c1C(=O)NCc1ccc(Cl)cc1
81%: XTT viability [1]
inactive: phenotypic severity score ([2]; 24 h) 0 | phenotypic severity score ([2]; 48 h) 0 | phenotypic severity score ([2]; 72 h) 0 | drug effect ([3]; 24 h) 0.1 | drug effect ([3]; 48 h) 0.189 | drug effect ([3]; 72 h) 0.333

Cc1cc(O)nc(-n2nc(C)cc2C)n1
active: drug effect ([3]; 72 h) 0.576
93.1%: XTT viability [1]
inactive: phenotypic severity score ([2]; 24 h) 0 | phenotypic severity score ([2]; 48 h) 0 | phenotypic severity score ([2]; 72 h) 0 | drug effect ([3]; 24 h) 0.15 | drug effect ([3]; 48 h) 0.243

CCOC(=O)NC(=O)c1ccsc1NC(=O)c1nc2ccccc2s1
134%: XTT viability [1]
inactive: phenotypic severity score ([2]; 24 h) 0 | phenotypic severity score ([2]; 48 h) 0 | phenotypic severity score ([2]; 72 h) 0 | drug effect ([3]; 24 h) 0.0909 | drug effect ([3]; 48 h) 0.2 | drug effect ([3]; 72 h) 0.182

NCCC(O)C(=O)N[C@@H]1C[C@H](N)[C@@H](OC2O[C@H](CN)[C@@H](O)[C@H](O)[C@H]2O)[C@H](O)C1OC1O[C@H](CO)[C@@H](O)[C@H](N)[C@H]1O (some centres not stated)
93.8%: XTT viability [1]
inactive: phenotypic severity score ([2]; 24 h) 0 | phenotypic severity score ([2]; 48 h) 0 | phenotypic severity score ([2]; 72 h) 0 | drug effect ([3]; 24 h) < 0 | drug effect ([3]; 48 h) 0.0625 | drug effect ([3]; 72 h) < 0

CS(=O)(=O)N1CCC(Cn2nc(Cc3cccc4ccccc34)c3c(N)ncnc32)CC1
122%: XTT viability [1]
inactive: phenotypic severity score ([2]; 24 h) 0 | phenotypic severity score ([2]; 48 h) 0 | phenotypic severity score ([2]; 72 h) 0 | drug effect ([3]; 24 h) 0.1
active: drug effect ([3]; 48 h) 0.568 | drug effect ([3]; 72 h) 0.636

CN1CCN(c2cc(-c3ccc(F)cc3)nc(-c3ccncc3)n2)CC1
inactive: phenotypic severity score ([2]; 24 h) 0 | phenotypic severity score ([2]; 48 h) 0 | phenotypic severity score ([2]; 72 h) 0 | drug effect ([3]; 24 h) 0.182 | drug effect ([3]; 48 h) 0.35 | drug effect ([3]; 72 h) 0.345
63%: XTT viability [1]

Nc1ncc(-c2cn[nH]c2)cc1-c1nc2cc(Cl)cnc2[nH]1
94.4%: XTT viability [1]
inactive: phenotypic severity score ([2]; 24 h) 0 | phenotypic severity score ([2]; 48 h) 0 | phenotypic severity score ([2]; 72 h) 0 | drug effect ([3]; 24 h) < 0 | drug effect ([3]; 48 h) < 0 | drug effect ([3]; 72 h) 0.0556
